Assay [1] is described as follows: qHTS assay to identify small molecule antagonists of the estrogen related receptor (ERR) signaling pathway from Tox21 library - cell viability counter screen (AID 1224834). Also: nearly all actives have a fitted effect of over 30% in size. Also: potency is read from the fitted curve at half-maximal effect. In short, it runs like this:
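Fluorescence from CellTiter-Fluor gives the viability read-out, taken 30 min after reagent addition. Before that, ERR cells seeded 6 h earlier were incubated with compounds for 17.5 h at 37 C.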

Assay [2] is described as follows: qHTS assay to identify small molecule agonists of the constitutive androstane receptor (CAR) signaling pathway - cell viability counter screen (AID 1224836). Also: nearly all actives have a fitted effect of over 45% in size. Also: potency is read from the fitted curve at half-maximal effect. A digest of the protocol: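 HepG2-CYP2B6-hCAR, 2500 cells/well, 4 h pre-incubation; cpd 15 conc + PK11195 0.75 uM final; 23 h, 37 C/5% CO2; CellTiter-Fluor, fluorescence.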
Assay [3] in a line: qHTS assay to identify small molecule antagonists of the constitutive androstane receptor (CAR) signaling pathway - cell viability counter screen (AID 1224837). Also: nearly all actives have a fitted effect of over 45% in size. Also: potency is read from the fitted curve at half-maximal effect. In short, it runs like this:
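HepG2-CYP2B6-hCAR cells, 2500/well, 4 hr pre-incubation; compound titration, 15 conc.; CITCO 50 nM final; 23 hr, 37 C/5% CO2; CellTiter-Fluor, fluorescence intensity.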

A short description of assay [4]: qHTS assay to identify small molecule antagonists of the estrogen related receptor signaling pathway with the pleiotropic PPARgamma coactivator (PGC) from Tox21 10K library - cell viability counter screen (AID 1224840; active = well fitted cell-killing curve with a large enough effect in the repeat runs, not every such curve was filed as active; also: nearly all actives have a fitted effect of over 40% in size; also: potency is read from the fitted curve at half-maximal effect). A digest of the protocol:
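PGC/ERR cells, 2,000/well; 6 h pre-incubation 37 C/5% CO2; cpd in DMSO via pin tool; 17.5 h 37 C; CellTiter-Fluor, 30 min; fluorescence.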
(In qHTS, concentration-response curves come from the screen itself.)

The target of assay [5] is Luciferin 4-monooxygenase (Photinus pyralis) (UniProt P08659). Put plainly: qHTS assay to identify small molecule inhibitors of firefly luciferase (AID 1224835). Also: nearly all actives have a fitted effect of over 25% in size. Also: potency is read from the fitted curve at half-maximal effect. A digest of the protocol:
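Biochemical qHTS: compounds run as interplate titrations against purified firefly enzyme, with D-luciferin and ATP each at its KM concentration. Light output recorded by CCD imaging.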

Assay [6] deals with Thyrotropin receptor (Homo sapiens) (UniProt P16473). Put plainly: qHTS assay to identify small molecule agonists of the thyroid stimulating hormone receptor (TSHR) signaling pathway (AID 1224843; calls by dose curve; also: nearly all actives have a fitted effect of over 45% in size; also: potency is read from the fitted curve at half-maximal effect). A digest of the protocol: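 TSHR-HEK293 cells in agonist mode, 30 min room-temperature step, then cAMP measured by competitive HTRF (cAMP-d2 with anti-cAMP cryptate) after 1 h at room temperature. Tested at 15 concentrations in triplicate.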

The target in assay [7] is Nuclear receptor subfamily 1 group I member 3 (Homo sapiens) (UniProt Q14994). Briefly: qHTS assay to identify small molecule antagonists of the constitutive androstane receptor (CAR) signaling pathway (AID 1224838).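 Also: HepG2 cells stably expressing hCAR with CYP2B6 luciferase reporter stimulated by CITCO; nearly all actives have a fitted effect of over 40% in size.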 Also: potency is read from the fitted curve at half-maximal effect. In short, it runs like this: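 HepG2-CYP2B6-hCAR cells; 4 h pre-incubation; cpd (15 conc) + CITCO 50 nM final; 24 h, 37 C/5% CO2; ONE-Glo, luminescence.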

For assay [8] the target is unchanged. Briefly: qHTS assay to identify small molecule agonists of the constitutive androstane receptor (CAR) signaling pathway (AID 1224839). Also: nearly all actives have a fitted effect of over 15% in size. Also: potency is read from the fitted curve at half-maximal effect. A digest of the protocol:
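HepG2-CYP2B6-hCAR cells, 2500/well, 4 h pre-incubation; compounds 15 conc.; PK11195 0.75 uM final; 24 h, 37 C/5% CO2; ONE-Glo luciferase read.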

Assay [9] in a line: qHTS assay to identify small molecule antagonists of the estrogen related receptor signaling pathway with the pleiotropic PPARgamma coactivator (PGC) from Tox21 10K library (AID 1224841; call rule not given here; also: actives are mostly falling curves and most rising ones were filed inactive; nearly all actives have a fitted effect of over 50% in size; also: potency is read from the fitted curve at half-maximal effect). A digest of the protocol: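 PGC/ERR cell line, 2,000 cells/well; 6 h pre-incubation 37 C/5% CO2; compounds (DMSO) pinned in; 18 h, 37 C; One-Glo, 30 min RT; luminescence.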
A short description of assay [10]: qHTS assay to identify small molecule agonists of the estrogen related receptor signaling pathway with the pleiotropic PPARgamma coactivator (PGC) from Tox21 10K library (AID 1224842). Also: nearly all actives have a fitted effect of over 15% in size. In short, it runs like this:
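PGC/ERR reporter cell line, 2,000 cells per well, incubated 6 h at 37 C before 23 nL compound in DMSO was added. After 18 h at 37 C, One-Glo luminescence read following 30 min at room temperature.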

Molecules are shown by their SMILES. Values joined by “and” are separate entries in the source; they are usually repeats but may differ in a detail not shown here. Equal entries are not always repeated. Results filed as inconclusive are left out. Active and inactive are the calls of the source. Unless noted, calls follow the shape of the dose curve; as a rule, active = well fitted curve in the direction sought with a large enough effect in the repeat runs; inconclusive = weak or mixed curves; inactive = no such curve, though single readings can be large; an effect the other way counts as inactive or inconclusive.

Chain of Thyrotropin receptor (Homo sapiens) (P16473 whole entry, looked up): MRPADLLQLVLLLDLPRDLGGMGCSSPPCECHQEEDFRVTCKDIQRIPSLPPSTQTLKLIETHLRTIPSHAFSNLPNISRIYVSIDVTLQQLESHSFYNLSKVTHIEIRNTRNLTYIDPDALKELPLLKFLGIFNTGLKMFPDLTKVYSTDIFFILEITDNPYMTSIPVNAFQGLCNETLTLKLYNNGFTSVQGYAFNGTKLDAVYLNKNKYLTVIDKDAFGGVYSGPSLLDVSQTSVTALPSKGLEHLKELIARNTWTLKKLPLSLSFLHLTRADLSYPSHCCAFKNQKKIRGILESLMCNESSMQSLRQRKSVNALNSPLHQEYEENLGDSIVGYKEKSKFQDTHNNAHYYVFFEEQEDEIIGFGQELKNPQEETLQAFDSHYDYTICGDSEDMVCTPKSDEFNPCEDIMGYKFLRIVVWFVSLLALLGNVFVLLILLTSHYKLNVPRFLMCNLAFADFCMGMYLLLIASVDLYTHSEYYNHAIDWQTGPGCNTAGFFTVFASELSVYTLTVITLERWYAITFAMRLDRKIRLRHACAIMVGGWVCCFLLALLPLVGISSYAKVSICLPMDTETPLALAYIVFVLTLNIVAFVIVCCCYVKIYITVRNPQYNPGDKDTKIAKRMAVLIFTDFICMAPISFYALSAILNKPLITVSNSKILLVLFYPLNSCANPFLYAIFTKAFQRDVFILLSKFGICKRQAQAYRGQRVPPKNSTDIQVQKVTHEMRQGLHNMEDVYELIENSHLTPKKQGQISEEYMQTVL
Chain of Luciferin 4-monooxygenase (Photinus pyralis) (P08659 whole entry, looked up): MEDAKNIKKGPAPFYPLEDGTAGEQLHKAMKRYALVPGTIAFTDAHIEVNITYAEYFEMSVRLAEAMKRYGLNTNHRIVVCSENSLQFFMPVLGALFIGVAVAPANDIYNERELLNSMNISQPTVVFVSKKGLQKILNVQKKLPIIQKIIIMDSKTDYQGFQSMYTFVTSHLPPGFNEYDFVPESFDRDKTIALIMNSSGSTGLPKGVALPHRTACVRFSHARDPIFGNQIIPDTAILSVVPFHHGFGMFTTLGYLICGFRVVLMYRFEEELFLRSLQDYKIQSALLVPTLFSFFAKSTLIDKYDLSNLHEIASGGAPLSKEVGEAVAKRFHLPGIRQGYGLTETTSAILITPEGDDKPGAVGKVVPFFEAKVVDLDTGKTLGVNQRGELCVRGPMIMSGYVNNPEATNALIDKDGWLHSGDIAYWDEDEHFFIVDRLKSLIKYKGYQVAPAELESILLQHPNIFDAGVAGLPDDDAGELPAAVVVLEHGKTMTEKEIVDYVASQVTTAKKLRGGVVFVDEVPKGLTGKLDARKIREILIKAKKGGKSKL
Chain of Nuclear receptor subfamily 1 group I member 3 (Homo sapiens) (Q14994 whole entry, looked up): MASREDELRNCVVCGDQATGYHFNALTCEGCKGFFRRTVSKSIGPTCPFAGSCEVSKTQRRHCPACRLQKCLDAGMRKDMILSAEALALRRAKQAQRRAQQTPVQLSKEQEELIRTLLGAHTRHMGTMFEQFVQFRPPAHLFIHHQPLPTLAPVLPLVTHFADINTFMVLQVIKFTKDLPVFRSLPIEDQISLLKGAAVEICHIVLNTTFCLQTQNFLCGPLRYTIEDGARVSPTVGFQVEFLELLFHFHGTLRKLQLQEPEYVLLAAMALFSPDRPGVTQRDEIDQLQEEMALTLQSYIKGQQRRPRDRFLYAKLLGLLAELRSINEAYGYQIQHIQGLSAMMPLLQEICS

As to `CCCCn1cc[n+](C)c1` (tested in a mixture with another compound), the Potency entry in assay [1], in assay [2], in assay [3] and in assay [4] was “inactive” each time.

As to `CCC(C)c1cccc(C(C)CC)c1O` (stereo unspecified), the Potency result in assay [5], in assay [2] and in assay [3] was “inactive” each time.

With `[C-]1=CC=CC1.[Cl][Zr+2][Cl].c1cc[cH-]c1`, the Potency entry in assay [1], in [2], in assay [3] and in assay [4] was “inactive” each time.

As to `O=S(=O)(NS(=O)(=O)C(F)(F)F)C(F)(F)F`, the results for the Potency in [1], in assay [2] and in [3] were 43.1 µM (active), 24.3 µM (active) and 30.5 µM (active), respectively. Moreover, the Potency entry in assay [4] was “inactive”.

Take `COC(=O)c1ccccc1S(=O)(=O)NC(=O)Nc1nc(C)nc(OC)n1`: the Potency entry in [1], in assay [2], in assay [3], in [4] and in [6] was “inactive” each time.

With `CN1[C@@H]2CC[C@H]1CC(O)C2` (stereo partly specified), the Potency result in assay [1], in [3], in [7], in assay [8] and in assay [4] was “inactive” in each case.

For `COP(=S)(OC)Oc1nc(Cl)c(Cl)cc1Cl`, the Potency entry in [1], in assay [2], in assay [3], in assay [7], in [4] and in assay [9] was “inactive” each time. Besides, the Potency entry in [10] and in assay [6] was “inactive” in each case.

With `C[C@]12Cc3cn[nH]c3C[C@@H]1CC[C@@H]1[C@@H]2CC[C@@]2(C)[C@H]1CC[C@]2(C)O`, the Potency result in assay [5], in [2], in [3], in [7], in [8] and in assay [4] was “inactive” in each case. Further, the Potency entry in assay [10] and in [6] was “inactive” throughout.

Consider `c1ccc(Nc2ccc(Nc3ccccc3)cc2)cc1`, for which the values for the Potency in assay [5] and in assay [8] were 28.1 µM (active) and 24.2 µM (active), respectively. The Potency result in [2], in assay [3], in assay [7], in [4] and in assay [9] was “inactive” in each case.

In the case of `C#CCC1=C(C)C(OC(=O)C2C(C=C(C)C)C2(C)C)CC1=O` (stereo unspecified), the Potency result in assay [5], in assay [2], in [3], in [7] and in assay [10] was “inactive” throughout. Further, the Potency in assay [8] and in [6] was 60.7 µM (active) each time.

As to `Oc1ccc(Cl)c(Cl)c1`, the Potency result in [5], in assay [2], in [3], in assay [8], in [4] and in [9] was “inactive” each time. In addition, the Potency entry in [10] was “inactive”.

Take `CC(Cc1ccc2c(c1)OCO2)NO` (stereo unspecified): the Potency entry in assay [5], in assay [2], in assay [3], in assay [7], in assay [8] and in assay [4] was “inactive” throughout. Also, the Potency result in assay [9], in assay [10] and in [6] was “inactive” each time.

Consider `CC(C)(C)c1ccc(OP(=O)(Oc2ccccc2)Oc2ccccc2)cc1`, for which the Potency entry in assay [5], in assay [2], in [3], in [7], in [4] and in assay [10] was “inactive” each time. In addition, the Potency in assay [8] is 48.9 µM (active); in [9], 7.74 µM (active).

As to `COP(=S)(NC(C)C)Oc1ccc(C)cc1[N+](=O)[O-]` (stereo unspecified), the Potency entry in assay [5], in assay [2], in assay [3], in [7] and in assay [4] was “inactive” each time. Moreover, the Potency in assay [8] was 6.86 µM (active).

For the compound `Clc1cc(Cl)c(-c2cc(Cl)c(Cl)cc2Cl)cc1Cl`, the Potency result in [5], in assay [2], in [3] and in [4] was “inactive” in each case.

For the compound `CC(O)C(=O)[O][Hg][c]1ccccc1` (stereo unspecified), the Potency in assay [5] is 3.99 µM (active); in assay [2] it was 4.86 µM (active); in assay [3], 4.86 µM (active); in assay [7], 4.33 µM (active); in assay [4], 3.06 µM (active); in [9] it was 4.86 µM (active). The Potency in [6] is 2.43 µM (active). Besides, the Potency entry in assay [8] and in assay [10] was “inactive” throughout.

With `COP(=O)(OC)O/C(=C\Cl)c1cc(Cl)c(Cl)cc1Cl`, the Potency entry in assay [5], in [2], in assay [3] and in [10] was “inactive” throughout. Besides, the Potency in assay [9] is 5.45 µM (active).

As for `CC(=O)C(Cl)C(=O)N(C)C` (stereo unspecified), the Potency result in assay [5], in assay [2], in [3], in [8], in assay [4] and in [6] was “inactive” throughout.

For `CCOP(=O)(OCC)Oc1cc(C)nc(C(C)C)n1`, the Potency entry in assay [5], in assay [2], in assay [3], in assay [4], in assay [9] and in assay [10] was “inactive” each time. The Potency result in assay [6] is “inactive”.

With `C[C@]12C/C(=C/O)C(=O)C[C@@H]1CC[C@@H]1[C@@H]2CC[C@@]2(C)[C@H]1CC[C@]2(C)O`, the Potency result in assay [5], in assay [3], in assay [7], in [8], in [4] and in assay [10] was “inactive” in each case. Besides, the Potency entry in assay [6] is “inactive”. For the same compound, in assay [9], the Potency was 43.7 µM (active) and 26.6 µM (active).

`[O-][Cl+3]([O-])([O-])O`: the Potency result in [5], in assay [2], in assay [3] and in assay [4] was “inactive” in each case.

In the case of `CC(C)NCC(O)c1ccccc1Cl` (stereo unspecified), the Potency result in assay [5], in [2], in assay [3], in [7], in [8] and in [4] was “inactive” throughout. Also, the Potency entry in assay [9] and in [10] was “inactive” in each case.

For the compound `O=C(N[C@@H]1N=C(c2ccccc2F)c2cccc3c2N(CC3)C1=O)c1cc2ccccc2[nH]1`, the Potency in assay [5] was 9.77 µM (active); in [8], 2.98 µM (active). In addition, the Potency entry in [2], in assay [3], in assay [7], in [4] and in [6] was “inactive” each time.

Take `CCNS(=O)(=O)C(F)(F)C(F)(F)C(F)(F)C(F)(F)C(F)(F)C(F)(F)C(F)(F)C(F)(F)F`: the Potency result in assay [5], in [2], in [3], in [7], in [8] and in assay [4] was “inactive” in each case. The Potency entry in assay [9] and in [10] was “inactive” each time.

Regarding `CN(C)C(=S)SSC(=S)N(C)C`, the Potency in assay [5] is 2.21 µM (active) and 1.26 µM (active) and 1.55 µM (active); in [2] it was 339 nM (active) and 486 nM (active) and 531 nM (active); in assay [3] it was 269 nM (active) and 344 nM (active) and 422 nM (active); in [4] it was 214 nM (active) and 243 nM (active) and 266 nM (active). Moreover, the Potency result in assay [8] was “inactive”.
